Among the data in PubChem BioAssay AID2315 (National Center for Advancing Translational Sciences (NCATS), 2010) are inhibition values, retold here.

The structures appear in SMILES notation. Among all 290,000 compounds or so, about 27,000 (9.3%) were called active. The sample holds actives, similar compounds and a random draw of the others, so the mix is not that of the screen. Unmarked numbers belong to inactive results. Rule as the data show it: active = inhibition mostly above about 28% (no sharp cut-off); inactive = mostly below about 43%.

The nature of the assay: A qHTS for Small Molecule Inhibitors of Shiga Toxin. As to inhibition: 0% is about no effect. Conditions: Vero cells, Shiga toxin protein synthesis inhibition reporter; at 38.7 µM, hits give high values. For orientation: In qHTS, concentration-response curves come from the screen itself.
One may read the inhibition as the change of the read-out against control, counted positive when it falls. As for `Cc1ccc(NS(=O)(=O)c2ccc(-c3coc(C)n3)cc2)c(C)c1`, the inhibition is -3.55%.

`Brc1ccc(C2=NCCC(c3ccccc3)O2)cc1` (stereo not drawn): the inhibition result was “inactive”.

Turning to `C=CCc1c(C)nc2cc(-c3ccccc3)[nH]n2c1=O`, the inhibition was 45.5% (active).

`Cc1nc2ccc(NC(=O)C(F)(F)F)cc2o1`: the inhibition was -11.6%.

Turning to `CC(=O)c1sc(N/N=C\c2ccc(C)cc2)nc1C`, the inhibition was 72.3% (active).

As to `COc1cccc(C(=O)Nc2nnc(S(=O)(=O)N3CCOCC3)s2)c1`, the inhibition was 7.84%.

For `COc1ccc(-c2cc3ccc(OCc4nn[nH]n4)cc3oc2=O)cc1`, the inhibition was 10.3%.

On to `O=C(Cc1cccc2ccccc12)Nc1ccc2oc(-c3ccccc3)nc2c1`, for which the inhibition is 74.8% (active).

On to `C=CCNC(=O)c1csc(-c2ccccc2)n1`, for which the inhibition was 11.1%.

For the compound `Cc1cccc(OCC(=O)NCCNC(=O)c2cccnc2)c1`, the inhibition is -6.35%.

As to `COCCn1cnc2c1c(=O)n(Cc1ccc(Br)cc1)c(=O)n2Cc1ccccc1`, the inhibition was 15.6%.

`CCCc1nc2ccccc2c(=O)n1/N=C/c1ccc(O)c(O)c1`: the inhibition was -7.79%.

Consider `Brc1ccc2nc(N3CCCC3)sc2c1`, for which the inhibition is 133% (active).

For `CCOc1ccc2c(c1)C(c1ccc(C)cc1)=NNC(c1ccc(C)cc1)=N2`, the inhibition was 85.1% (active).

As to `O=C(CN1CCC(O)(c2cccc(C(F)(F)F)c2)CC1)NCCc1ccccc1`, the inhibition was -6.9%.

Take `CN(CC(=O)N1CCN(c2ccccc2)CC1)S(=O)(=O)c1cccs1`: the inhibition was 63.8% (active).

As for `Cc1ccc(CSc2nc(-c3ccccc3)c(C#N)c(=O)[nH]2)cc1`, the inhibition is 22.6%.

Consider `CCC(CC)c1nnc(NC(=O)/C=C/c2ccco2)s1`, for which the inhibition is 20%.

Regarding `C=CCn1c(=O)c(C(=O)Nc2ncccc2O)c(O)c2ccccc21`, the inhibition was 4.1%.

For the compound `Cc1ccc(C)c(NS(=O)(=O)c2c(C)[nH]c(C)c2C(=O)N2CCCCC2)c1`, the inhibition was 2.83%.

With `CCOc1ccccc1NC(=S)N1CCN(c2cccc(C)c2C)CC1`, the inhibition is -4.41%.

As to `Clc1cccc(-c2nc3nc4ccccc4nc3n2Cc2ccco2)c1`, the inhibition is 75.4% (active).

`O=C(NCCc1c[nH]c2ccccc12)C(=O)NCC1CCCO1` (stereo not drawn): the inhibition was -8.17%.

Turning to `CCSc1nnc(NC(=O)c2ccc(C)cc2)s1`, the inhibition was 71.3% (active).

For the compound `O=C(C1CCCN(S(=O)(=O)c2ccccc2)C1)N1CCN(c2ccc(F)cc2)CC1` (stereo not drawn), the inhibition is -6.64%.

For the compound `CCOC(=O)c1c(-c2ccccc2)oc2cc(Br)c(O)c(C=O)c12`, the inhibition was 3%.

On to `CS/C(=C\C(=O)c1ccco1)Nc1ccccc1Cl`, for which the inhibition was 53.1% (active).

As to `C=CCc1ccccc1OCC(=O)N/N=C/c1ccccc1OCC`, the inhibition was 13.2%.

Take `COc1ccc(NC(=O)CN2C(=O)CSC2=O)cc1`: the inhibition was -1.96%.

Turning to `CC(=O)c1sc(NC(=O)c2cccc3ccccc23)nc1C`, the inhibition was 31.4%.

Turning to `O=C(N/C(=C\c1ccc([N+](=O)[O-])cc1)C(=O)N1CCOCC1)c1cccc(Br)c1`, the inhibition was -35.2%.

As for `O=C1COc2ccc(S(=O)(=O)Nc3ccc(OC(F)(F)F)cc3)cc2N1`, the inhibition was -4.37%.

On to `Cc1ccc(N2CC(C(=O)Nc3ccc(S(=O)(=O)N4CCCC4)cc3)CC2=O)cc1C` (stereo not drawn), for which the inhibition was -5.32%.

`Cc1ccc(NC(=O)CN(C)C(=O)COC(=O)C(C)(C)Oc2ccc(Cl)cc2)cc1`: the inhibition was -9.8%.

For `O=C(Nc1cccc(Cl)c1N1CCOCC1)c1cccnc1`, the inhibition is -2.36%.

Consider `O=c1c(-c2ccccc2)coc2c(CN3CCOCC3)c(O)ccc12`, for which the inhibition was 7.81%.

For `CCCSc1nc2[nH]ncc2c(=O)[nH]1`, the inhibition was -9.31%.

On to `c1ccc(-c2nccc(-c3ccc(-n4cnc5ccccc54)cc3)n2)nc1`, for which the inhibition is -13.3%.

For `Cc1noc(C)c1-c1ccc2ncnc(NCc3ccc(F)c(F)c3)c2c1`, the inhibition was 10.1%.

In the case of `O=C(Nc1ccccc1-c1nc2ccccc2[nH]c1=O)c1cccs1`, the inhibition was -5.13%.

Regarding `O=C(c1cc(COc2ccc(F)c(F)c2)on1)N1CCOCC1`, the inhibition was 90.7% (active).

Take `COc1cc2c(cc1OC)C(c1cccc([N+](=O)[O-])c1)=NCC2`: the inhibition is -8.7%.

Take `Cn1c(NC(=O)c2ccc3c(c2)OCO3)cc(=O)n(C)c1=O`: the inhibition is -7.32%.

Turning to `O=C(COc1ccc(Cl)cc1Cl)N/N=C/c1ccccn1`, the inhibition was 8.65%.

On to `CC(=O)N1c2ccc(S(=O)(=O)N3CCCC(C(=O)NCc4ccc(Cl)cc4)C3)cc2CC1C` (stereo not drawn), for which the inhibition was 8.69%.

With `Cc1ccc(NC(=O)Nc2nnc(-c3ccncc3)s2)cc1`, the inhibition is -16.3%.

For the compound `CCCOc1cccc(C(=O)NCCCNC(=O)c2cccnc2)c1`, the inhibition was -9.24%.

On to `O=C(Cn1ncc(N2CCCC2)c(Br)c1=O)c1ccc(Cl)cc1`, for which the inhibition is 37.7% (active).

As to `O=C(N/N=C/c1cccc(OCc2ccccc2)c1)c1ccc(Br)o1`, the inhibition is 46.8% (active).

In the case of `COCCCNC(=S)NC(=O)c1ccccc1`, the inhibition is 50.8% (active).

Regarding `O=C(CN1C(=O)S/C(=C\c2ccccc2Cl)C1=O)NC1C=CS(=O)(=O)C1` (stereo not drawn), the inhibition was -2.51%.

`O=c1c2c(nc3n1CCCCC3)sc1c(O)cccc12`: the inhibition was 20.9%.

On to `COc1ccc(N(C(=O)c2cccnc2)S(=O)(=O)c2ccc(OC)c(OC)c2)cc1`, for which the inhibition was -7.61%.

Consider `CCOc1ccc(N(CC)S(=O)(=O)c2cccc3nsnc23)cc1`, for which the inhibition is -2.2%.

Take `COc1ccc(CN2C(=O)C(C)S/C2=N/N=C/c2ccco2)cc1` (stereo not drawn): the inhibition is 137% (active).

Regarding `O=C(Nc1ccc(S(=O)(=O)NCC2CCCO2)cc1)c1ccc(F)cc1` (stereo not drawn), the inhibition is -1.55%.

On to `C/[N+]([O-])=C\c1ccc([N+](=O)[O-])o1`, for which the inhibition is -7.77%.

`CCOc1ccc(NC(=O)c2nc(SCC)ncc2Cl)cc1`: the inhibition was -3.26%.

Consider `CC(OC(=O)c1ccc2noc(-c3ccccc3)c2c1)C(N)=O` (stereo not drawn), for which the inhibition is 1.23%.

With `CC(C)c1nc2cc(C(=O)NC(C)c3cnn(C)c3)ccc2o1` (stereo not drawn), the inhibition is 20.7%.

For `C#CCNc1ccc(C(=O)OCC)cc1`, the inhibition was 58.3% (active).

As for `Cc1cccc(C(=O)NCCCN(C)CCCNC(=O)c2cccc(C)c2)c1`, the inhibition is -6.03%.

Take `COc1ccc(N2CCN(C(=O)CCc3nc(-c4ccc(C)cc4)no3)CC2)cc1`: the inhibition is -8.71%.
